Experimental data taken from PubChem BioAssay (NCI).
This is part of a sample that, as a whole, favours compounds with a hit. Of some 79,000 tested, about 15% had one in any assay. The source made the active and inactive calls. No stated cut-off is given here; in the data, active means growth inhibition above about 70%; inactive means the rest.

Columns and labels:
[1] = NCI Yeast Anticancer Drug Screen. Data for the rad52 strain (AID 147);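 further: 0% = growth of vehicle-treated control cultures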; details: S. cerevisiae rad52 mutant growth inhibition, stronger effect = higher value
Summary of the method: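 Screen used a yeast mutant impaired in DNA repair. After compound exposure, growth was measured. Values reflect inhibition compared with vehicle-treated cells.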

[2] = NCI Yeast Anticancer Drug Screen. Data for the wt1 strain (AID 149);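 further: 0% = growth of vehicle-treated wt1 cultures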; details: S. cerevisiae wt1 strain (SPY 50644) growth inhibition, stronger effect = higher value
Summary of the method: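 The wt1 strain was treated with compounds, and growth was compared with vehicle-treated cultures to give inhibition.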

[3] = NCI Yeast Anticancer Drug Screen. Data for the rad50EPP+ strain (AID 151);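 further: 0% = growth of vehicle-treated control cultures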; details: S. cerevisiae rad50 mutant strain, stronger effect = higher value
Summary of the method: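 Exposing the rad50EPP+ strain to each compound, growth was compared with vehicle-only cultures to give inhibition.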

[4] = NCI Yeast Anticancer Drug Screen. Data for the mgt1 strain (AID 153); details: S. cerevisiae mgt1 mutant growth inhibition, stronger effect = higher value
Summary of the method: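 Genetically defined yeast (mgt1) treated with compound; inhibition of growth expressed against vehicle-treated controls.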

[5] = NCI Yeast Anticancer Drug Screen. Data for the rad50 strain (AID 155);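 further: 0% = growth of vehicle-only cultures of the same strain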; details: S. cerevisiae rad50 strain growth inhibition, stronger effect = higher value
Summary of the method: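 Cells are treated with compound, grown, and their growth is then scored against vehicle-only cultures of the same repair-deficient yeast strain.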

[6] = NCI Yeast Anticancer Drug Screen. Data for the mec2-1 strain (AID 157); details: S. cerevisiae mec2-1 strain, stronger effect = higher value
Summary of the method: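 Readout is yeast growth inhibition, normalised to vehicle-treated controls, in the mec2-1 strain exposed to compound.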

[7] = NCI Yeast Anticancer Drug Screen. Data for the rad14 strain (AID 159);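 further: 0% = growth of vehicle-treated control cultures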; details: S. cerevisiae rad14 strain growth inhibition, stronger effect = higher value
Summary of the method: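 Readout: yeast growth inhibition, referenced to vehicle-only cultures. Strain bears a defined alteration in DNA damage repair.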

[8] = NCI Yeast Anticancer Drug Screen. Data for the sgs1 mgt1 strain (AID 161);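 further: 0% = growth of cultures given vehicle only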; details: S. cerevisiae sgs1 mgt1 strain, stronger effect = higher value
Summary of the method: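 This yeast growth screen uses a strain with defined DNA-repair lesions; compound-treated growth is compared with vehicle-treated growth.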

[9] = NCI Yeast Anticancer Drug Screen. Data for the CLN2oe strain (AID 163);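 further: 0% = growth of vehicle-only control cultures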; details: S. cerevisiae CLN2oe strain, stronger effect = higher value
Summary of the method: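 Values reflect how much compound exposure reduced yeast growth, referenced to vehicle-exposed cells. Assay organism is a strain with a defined genetic change affecting cell-cycle control.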

[10] = NCI Yeast Anticancer Drug Screen. Data for the cln2 rad14 strain (AID 165);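 further: 0% = growth equal to vehicle treated cultures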; details: S. cerevisiae cln2 rad14 strain, stronger effect = higher value
Summary of the method: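 Relative to vehicle controls, growth inhibition of compound-treated cln2 rad14 yeast was recorded.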

[11] = NCI Yeast Anticancer Drug Screen. Data for the bub3 strain (AID 167); details: S. cerevisiae bub3 mutant strain, stronger effect = higher value
Summary of the method: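 Part of a panel of yeast mutants defective in DNA damage repair or cell cycle regulation. Each strain is grown with compound, and inhibition is calculated relative to solvent-treated cultures.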

[12] = NCI Yeast Anticancer Drug Screen. Data for the wt2 strain (AID 169);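 further: 0% = growth of vehicle-treated yeast cultures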; details: S. cerevisiae wt2 strain growth inhibition, stronger effect = higher value
Summary of the method: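 Values express reduction in yeast growth under compound treatment, referenced to vehicle-treated cells.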

[13] = NCI Yeast Anticancer Drug Screen. Data for the mlh1 strain (AID 171);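 further: 0% = growth of vehicle-treated control cultures of the same strain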; details: S. cerevisiae mlh1 strain growth inhibition, stronger effect = higher value
Summary of the method: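 Steps: expose the defined-mutant yeast strain to compound; expose a parallel culture to vehicle; measure growth; express compound effect as inhibition relative to the vehicle culture.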

[14] = NCI Yeast Anticancer Drug Screen. Data for the sgs1 strain (AID 173);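 further: 0% = growth of vehicle-only control cultures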; details: S. cerevisiae sgs1 mutant, stronger effect = higher value
Summary of the method: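 Treat defined-mutant yeast with compound; measure growth; calculate inhibition relative to vehicle-treated cells.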

[15] = NCI Yeast Anticancer Drug Screen. Data for the mlh1 rad18 strain (AID 175); details: S. cerevisiae mlh1 rad18 strain growth inhibition, stronger effect = higher value
Summary of the method: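 Test agents were incubated with a yeast strain of defined genotype (DNA damage repair defect). Inhibition of growth was derived by comparison with vehicle-exposed cultures.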

[16] = NCI Yeast Anticancer Drug Screen. Data for the rad18 strain (AID 177); details: S. cerevisiae rad18 mutant growth inhibition, stronger effect = higher value
Summary of the method: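 A genetically defined yeast mutant impaired in DNA damage repair was treated with test compounds, then its growth was measured against cultures receiving vehicle alone.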

[17] = at 5.0 µM (retest, dose inferred, filed as 0.5)
[18] = at 50.0 µM (retest, dose inferred, filed as 5.0)

Measured: growth inhibition

OC(CCNCc1ccccc1)c1ccc2ccccc2c1 (stereo unspecified)
inactive: [1]; at 1.2 µM 15% | [1]; at 3.7 µM 42% | [1]; at 11.0 µM 69% | [2]; at 1.2 µM 2% | [2]; at 3.7 µM 33% | [2]; at 11.0 µM 41% | [2]; at 33.0 µM 60% | [3]; at 1.2 µM -5% | [3]; at 3.7 µM -12% | [3]; at 11.0 µM 13% | [3]; at 33.0 µM 27% | [3]; at 100.0 µM 21% | [4]; at 1.2 µM 14% | [4]; at 3.7 µM 34% | [4]; at 11.0 µM 63% | [5]; at 1.2 µM 15% | [5]; at 3.7 µM 44% | [5]; [17] 22% | [6]; at 1.2 µM -1% | [6]; at 3.7 µM 10% | [6]; [17] 15% | [6]; at 11.0 µM 22% | [6]; at 33.0 µM 47% | [6]; at 50.0 µM 37.9% | [6]; at 100.0 µM 58% | [7]; at 1.2 µM 32% | [7]; at 3.7 µM 56% | [8]; [17] 9% | [9]; at 1.2 µM 19% | [9]; at 3.7 µM 53% | [9]; at 11.0 µM 68% | [10]; [17] 29% | [11]; at 1.2 µM 29% | [11]; at 3.7 µM 45% | [11]; [17] 37% | [11]; at 11.0 µM 68% | [12]; at 1.2 µM 24% | [12]; at 3.7 µM 65% | [13]; at 1.2 µM -4% | [13]; at 3.7 µM 31% | [13]; at 11.0 µM 45% | [14]; at 1.2 µM 18% | [14]; at 3.7 µM 20% | [15]; [17] 51% | [15]; at 50.0 µM 65.7% | [16]; at 1.2 µM -1% | [16]; at 3.7 µM 31% | [16]; at 11.0 µM 45%
active: [1]; at 33.0 µM 87% | [1]; at 100.0 µM 90% | [2]; at 100.0 µM 72% | [4]; at 33.0 µM 84% | [4]; at 100.0 µM 96% | [5]; at 11.0 µM 72% | [5]; at 33.0 µM 92% | [5]; [18] 88% | [5]; at 50.0 µM 75.5% | [5]; at 100.0 µM 94% | [6]; [18] 76% | [7]; at 11.0 µM 85% | [7]; at 33.0 µM 96% | [7]; at 100.0 µM 99% | [8]; [18] 93% | [8]; at 50.0 µM 80.7% | [9]; at 33.0 µM 80% | [9]; at 100.0 µM 93% | [10]; [18] 80% | [10]; at 50.0 µM 75.2% | [11]; at 33.0 µM 91% | [11]; [18] 91% | [11]; at 50.0 µM 72% | [11]; at 100.0 µM 96% | [12]; at 11.0 µM 83% | [12]; at 33.0 µM 95% | [12]; at 100.0 µM 96% | [13]; at 33.0 µM 80% | [13]; at 100.0 µM 95% | [14]; at 11.0 µM 70% | [14]; at 33.0 µM 92% | [14]; at 100.0 µM 95% | [15]; [18] 96% | [16]; at 33.0 µM 70% | [16]; at 100.0 µM 87%

CCCCCCSc1ncnc2[nH]ncc12
active: [5]; at 50.0 µM 79.4% | [6]; at 50.0 µM 76.5% | [8]; at 50.0 µM 72.1% | [11]; at 50.0 µM 93% | [15]; at 50.0 µM 80.8%
inactive: [1]; at 1.2 µM -2% | [1]; at 3.7 µM -1% | [1]; at 11.0 µM 0% | [1]; at 33.0 µM -1% | [1]; at 100.0 µM -1% | [2]; at 1.2 µM -1% | [2]; at 3.7 µM -2% | [2]; at 11.0 µM -3% | [2]; at 33.0 µM -63% | [2]; at 100.0 µM -5% | [3]; at 1.2 µM -2% | [3]; at 3.7 µM 2% | [3]; at 11.0 µM 10% | [3]; at 33.0 µM 22% | [3]; at 100.0 µM 12% | [4]; at 1.2 µM -2% | [4]; at 3.7 µM -1% | [4]; at 11.0 µM -2% | [4]; at 33.0 µM -3% | [4]; at 100.0 µM -4% | [5]; at 1.2 µM 2% | [5]; at 3.7 µM 4% | [5]; [17] -1% | [5]; at 11.0 µM 34% | [5]; at 33.0 µM 4% | [5]; [18] 5% | [5]; at 100.0 µM 5% | [6]; at 1.2 µM -3% | [6]; at 3.7 µM -2% | [6]; [17] 0% | [6]; at 11.0 µM 0% | [6]; at 33.0 µM 0% | [6]; [18] 6% | [6]; at 100.0 µM 0% | [7]; at 1.2 µM -2% | [7]; at 3.7 µM 1% | [7]; at 11.0 µM 1% | [7]; at 33.0 µM 5% | [7]; at 100.0 µM 5% | [8]; [17] -2% | [8]; [18] 0% | [9]; at 1.2 µM -7% | [9]; at 3.7 µM -8% | [9]; at 11.0 µM 3% | [9]; at 33.0 µM -4% | [9]; at 100.0 µM -4% | [10]; [17] -5% | [10]; [18] 6% | [10]; at 50.0 µM 18.9% | [11]; at 1.2 µM 4% | [11]; at 3.7 µM 7% | [11]; [17] 11% | [11]; at 11.0 µM 9% | [11]; at 33.0 µM 15% | [11]; [18] 54% | [11]; at 100.0 µM 6% | [12]; at 1.2 µM -3% | [12]; at 3.7 µM 6% | [12]; at 11.0 µM -3% | [12]; at 33.0 µM -3% | [12]; at 100.0 µM -3% | [13]; at 1.2 µM -1% | [13]; at 3.7 µM -1% | [13]; at 11.0 µM -2% | [13]; at 33.0 µM -2% | [13]; at 100.0 µM -3% | [14]; at 1.2 µM -3% | [14]; at 3.7 µM -3% | [14]; at 11.0 µM 0% | [14]; at 33.0 µM 1% | [14]; at 100.0 µM 3% | [15]; [17] -1% | [15]; [18] 4% | [16]; at 1.2 µM -2% | [16]; at 3.7 µM 1% | [16]; at 11.0 µM 6% | [16]; at 33.0 µM 1% | [16]; at 100.0 µM 3%
